Bioassay records: PubChem, Broad Institute
An excerpt weighted towards active compounds, which were near 1.1% of everything screened.
NSD2 HMT inh – blocks human histone methyltransferase NSD2 | inhibition, % at 12.5 µM | NSD2 peptide methylation, AlphaScreen, 120 min | O96028 | actives 0.54% (n = 310,000); in the data active = inhibition above about 50%
Casp6 inh – inhibitors of human caspase-6; inhibition, % at 12.5 µM; P55212; actives 0.53% (n = 350,000); purified caspase-6, Z-VEID-R110 cleavage fluorescence;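 active = mean inhibition across replicates at least about 35%, with every replicate also reaching that limit, limit read from the data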;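 also: 0% = median of neutral control wells and 100% = no fluorescence left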
C-LANA FP – KSHV C-LANA DNA binding inhibition; MBP-C-LANA/FAM-LBS DNA binding, fluorescence polarization; inhibition, % at 9 µM; actives 0.078% (n = 340,000); AID 504423;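 active = highest replicate inhibition at or above 60% at 9 µM, even if other replicates fall short; inactive = all replicates below 60% inhibition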;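 also: 0% = neutral control wells and 100% = 4 µM acridine orange control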
Keap1-Nrf2 PPI – disrupts human Keap1 binding to Nrf2 peptide; Q14145; Keap1 Kelch-Nrf2 peptide fluorescence polarization, 1536-well; inhibition, % at 9.4 µM; actives 0.15% (n = 340,000); AID 504523; in the data active = inhibition above about 12%;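 also: human Keap1 Kelch domain with fluorescein labeled Nrf2 9mer peptide probe; 0% = neutral control wells and 100% = peptide positive control; higher means more block of Keap1 binding to Nrf2 peptide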
Target sequence (Q14145 whole entry, looked up, the tested form may be a part): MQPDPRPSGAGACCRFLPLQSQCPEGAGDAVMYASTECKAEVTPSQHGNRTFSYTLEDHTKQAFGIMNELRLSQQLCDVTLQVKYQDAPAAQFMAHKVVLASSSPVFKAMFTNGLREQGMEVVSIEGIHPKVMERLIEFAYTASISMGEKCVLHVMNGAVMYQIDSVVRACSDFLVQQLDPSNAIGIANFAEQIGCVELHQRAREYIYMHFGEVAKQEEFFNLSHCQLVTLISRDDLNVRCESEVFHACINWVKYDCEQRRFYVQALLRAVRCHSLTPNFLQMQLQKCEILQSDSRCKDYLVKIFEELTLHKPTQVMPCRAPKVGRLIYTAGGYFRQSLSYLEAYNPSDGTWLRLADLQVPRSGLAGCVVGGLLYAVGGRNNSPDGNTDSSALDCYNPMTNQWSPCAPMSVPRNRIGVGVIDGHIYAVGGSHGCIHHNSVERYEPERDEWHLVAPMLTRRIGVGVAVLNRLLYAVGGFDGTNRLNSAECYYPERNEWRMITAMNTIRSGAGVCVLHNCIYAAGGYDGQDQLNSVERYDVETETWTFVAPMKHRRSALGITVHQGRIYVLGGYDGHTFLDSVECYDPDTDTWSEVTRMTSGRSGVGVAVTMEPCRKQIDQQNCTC
HDAC3 inh – human HDAC3 inhibition; recombinant HDAC3, fluorogenic peptide/trypsin coupled, fluorescence; inhibition, % at 8.3 µM; O15379; actives 0.15% (n = 320,000); in the data active = inhibition above about 26%, passing the limit was not always enough
N-glyco inh – N-linked glycosylation inhibition; D54 ERlucT glycosylation luciferase reporter, 24 h; percent of 100 nM tunicamycin response; reporter increase, % at 12.5 µM; actives 0.23% (n = 360,000); AID 588692;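 active = mean luciferase reporter signal, scaled so untreated is 0 and the glycosylation-blocking control 100, at or above a set limit in every replicate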;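 also: luciferase carries N-glycosylation sites so blocking glycosylation raises the light; 0% = median of neutral control wells and 100% = median of 100 nM tunicamycin wells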
Starred values were filed as active, the others as inactive; nt = no result shown.

SMILES	NSD2 HMT inh	Casp6 inh	C-LANA FP	Keap1-Nrf2 PPI	HDAC3 inh	N-glyco inh
CN1C2=CC=CC=CC2=[N+](C)C12C([N+](=O)[O-])=CC(=[N+]([O-])[O-])C=C2[N+](=O)[O-] (stereo unspecified)	-1.9	2.7	-0.9	-4.0	-0.9	29.1*
O=C(NCCCCc1ccccc1)C1CCCC1	-2.0	0.8	101.0*	-3.1	-0.3	-2.4
CCOC(=O)c1sc(C)c2c(=O)n(Cc3ccc(Cl)cc3)c(C)nc12	0.1	nt	-3.8	-10.4	0.5	0.2
Cc1ccc(-c2nn3c(C)nnc3c3ccccc23)cc1S(=O)(=O)NC(C)(C)CO	0.4	13.2	-0.5	0.4	-2.4	39.1*
CCN(CC)S(=O)(=O)c1cccc(NC(=O)CN2C(=O)NC3(CCC(C)CC3)C2=O)c1 (stereo unspecified)	-1.6	0.3	-0.3	-5.7	nt	32.4*
C[C@H]1CN([C@@H](C)CO)C(=O)Cc2cc(NC(=O)NC3CCCCC3)ccc2O[C@H]1CN(C)Cc1ccc(-c2ccccc2)cc1	nt	42.0*	nt	nt	nt	nt
Oc1cc(Nc2ccncc2)cc2cccnc12	nt	-13.5	-1.4	-7.3	6.5	-8.1
O=C1c2cc([N+](=O)[O-])cc3cc([N+](=O)[O-])cc(c23)C(=O)N1c1ccccn1	29.7	48.2*	-2.5	0.7	-2.2	0.2
Cn1cnc([N+](=O)[O-])c1Sc1ncnc2nc[nH]c12	nt	2.4	0.2	-0.1	12.4	129.6*
CCCC(=O)n1nc(-c2cccnc2)nc1NCc1ccc(OC)cc1	-9.2	39.3*	-0.4	-0.7	nt	3.5
N#Cc1cc(-c2ccc(Cl)cc2)cnc1Sc1ccccc1	-5.2	nt	-0.7	-1.1	6.2	-5.1
O=C(c1nc2ccccn2c1CN1CCCC(c2nc3ccccc3o2)C1)N1CCCC1 (stereo unspecified)	-3.4	51.1*	0.3	2.2	-2.6	2.2
COc1ccc(S(=O)(=O)N2CCOC23CCN(S(=O)(=O)c2ccc(C)cc2)CC3)cc1	-5.5	52.1*	-1.6	-7.7	0.9	-2.2
Cc1cccc(C)c1NC(=O)C(C1CC1)n1c(=O)c(-c2ccccc2)nc2ccccc21 (stereo unspecified)	nt	2.1	nt	nt	nt	nt
CC(C)(C)C(=O)Nc1ccc(C(=O)N/N=C/c2ccccc2OC(=O)c2ccccc2)cc1	1.2	nt	2.3	-4.5	35.3*	-3.9
O=Cc1cscc1[B-](F)(F)F	nt	66.1*	nt	nt	nt	nt
Cc1cc(SCC(=O)c2ccc(Cl)cc2)nc(=O)[nH]1	4.9	26.9	-0.1	-4.6	17.8	-15.8
COc1cc(C(=O)NC2CCN(C)CC2)ccc1Nc1ncc2c(n1)N(Cc1ccccc1)CCC(=O)N2C	nt	-63.6	-6.2	-6.3	nt	104.8*
O=C(NC1CCC1)[C@H]1[C@H](CO)[C@H]2Cn3c(cccc3=O)[C@H]2N1CC1CCOCC1	nt	0.0	nt	nt	nt	nt
CC(C)C(=O)Nc1ccc2c(c1)C(=O)N(C)[C@@H]1CC[C@@H](CC(=O)Nc3ccccc3)O[C@H]1CO2	nt	-0.6	nt	nt	nt	nt
COc1ccc(S(=O)(=O)N2CCCCC2)cc1NC(=O)c1[nH]c(C)c(C(C)=O)c1C	nt	nt	-0.5	4.9	nt	54.6*
CCN(CC)CCn1c2ccccc2c2nc3ccccc3nc21	14.4	0.4	-7.1	-5.0	4.7	129.0*
COCCN(C[C@@H]1N[C@@H](CO)[C@H]1c1ccc(-c2ccc(F)cc2)cc1)C(C)=O	nt	3.3	nt	nt	nt	nt
COc1ccc(NC(=O)N(C)C[C@H]2OCCCC[C@@H](C)Oc3ccc(NS(=O)(=O)c4cn(C)cn4)cc3C(=O)N([C@H](C)CO)C[C@H]2C)cc1	nt	-2.0	nt	nt	nt	nt
CC(=O)NC1C(=O)N(CCN2CCOCC2)c2ccc(F)cc21 (stereo unspecified)	-4.0	51.6*	3.8	-8.4	-1.1	0.6
SMILES	NSD2 HMT inh	Casp6 inh	C-LANA FP	Keap1-Nrf2 PPI	HDAC3 inh	N-glyco inh
C[C@H]1CN([C@@H](C)CO)C(=O)Cc2cc(NS(C)(=O)=O)ccc2O[C@@H]1CN(C)S(=O)(=O)c1ccc(F)cc1	nt	-0.4	nt	nt	nt	nt
Nc1c(C(=O)NCC2CCCO2)c2nc3ccccc3nc2n1-c1ccccc1 (stereo unspecified)	-19.2	nt	-1.4	-0.2	-81.8	-8.3
CCOC(=O)CN(C(=O)COc1nc(-c2ccccc2)cc(C)c1C#N)c1ccc(C)cc1	-2.3	0.4	1.0	2.1	-1.2	-2.1
COc1cc(N=Nc2cccc(S(N)(=O)=O)c2)c2ccccc2c1N	10.1	nt	-3.5	-4.5	7.8	116.2*
O=C(O)c1c2c(nc3ccc(S(=O)(=O)N4CCC(C(=O)NCc5ccccc5)CC4)cc13)CCCC2	1.9	18.8	nt	nt	nt	0.4
COc1ccc(/C=N/NC(=O)c2ccc(COc3ccccc3Cl)o2)cc1	0.4	1.0	2.4	-5.8	0.5	0.6
COCC(=O)Nc1ccc2c(c1)C(=O)N(C)C[C@H](OC)[C@H](C)CN(Cc1ccccc1OC)[C@H](C)CO2	nt	-0.3	nt	nt	nt	nt
O=C(N/N=C/c1ccc(-c2ccccc2[N+](=O)[O-])o1)c1cncc(Br)c1	2.1	nt	1.3	3.7	4.7	4.3
C#CCOCCOCCOCCNc1nc(N2CCN(C(=O)CCCCCCCCCCNC(=O)[C@@H](CCSC)n3cc(CCO)nn3)CC2)nc(N2CCN(C(=O)CCCCCCCCCCNC(=O)[C@H](CCCN=C(N)N)n3cc(C[C@@H](C)CC)nn3)CC2)n1	nt	nt	0.6	-22.6	69.2*	-13.0
CCCC(=O)NC(NC(=S)Nc1ccc(S(N)(=O)=O)cc1)C(Cl)(Cl)Cl (stereo unspecified)	-2.1	nt	0.3	-1.2	-1.3	0.4
CCSc1ccc(C(=O)NCC(=O)O)cc1	-2.9	1.4	2.2	3.3	0.8	1.8
C[C@H]1CN([C@@H](C)CO)C(=O)Cc2cc(NC(=O)NC3CCCCC3)ccc2O[C@H]1CN(C)Cc1ccc2c(c1)OCO2	nt	1.7	nt	nt	nt	nt
Nc1ccn([C@@H]2O[C@H](CNCc3ccc(C#CCCO)cc3)[C@@H](O)[C@H]2O)c(=O)n1	nt	-4.7	nt	nt	nt	0.9
CNc1ccc(/C=C/C(=O)c2cccc3ccccc23)cc1[N+](=O)[O-]	2.0	2.0	-1.2	-0.7	4.2	45.7*
CN(C)CCCN1C(=O)c2cccc3cccc(c23)C1=O	24.2	0.7	-2.3	-7.7	-9.2	115.5*
CNC[C@H]1Oc2ccc(NC(=O)CCC(F)(F)F)cc2C(=O)N([C@@H](C)CO)C[C@@H]1C	nt	-1.2	nt	nt	nt	nt
CC(O)(CS(=O)(=O)Cc1ccccc1)C(=O)Nc1cccc(C(F)(F)F)c1 (stereo unspecified)	-3.5	39.8*	1.3	3.7	-2.5	1.8
COc1ccccc1NS(=O)(=O)c1ccc(C(=O)Nc2ncccc2O)cc1	-0.9	nt	0.4	-1.6	79.2*	23.5
Oc1ccc(NC(=S)N=Nc2c(O)[nH]c3ccc(Br)cc23)cc1	nt	15.7	1.1	-5.6	nt	-0.4
O=C(C[C@@H]1C=C[C@@H](NC(=O)Nc2cccc(F)c2)[C@H](CO)O1)NCC1CC1	nt	-0.7	nt	nt	nt	nt
O=C(Nc1ccc(N2CCOCC2)c2nonc12)C1CCCC1	37.4	nt	-0.1	-2.7	0.3	-0.1
COc1ccc2cc(C)c3nnc(SCC(=O)Nc4nc(-c5ccc(F)cc5)cs4)n3c2c1	-0.8	nt	-0.9	-6.4	-6.9	38.0*
COc1ccc(Br)cc1C1CC(=O)N2CN(C)CSC2=C1C#N (stereo unspecified)	nt	35.4*	-1.6	-0.4	1.7	1.7
CCOc1ccc(NC(=O)CCS(=O)(=O)c2ccc(Br)cc2)cc1	0.0	65.6*	7.3	0.0	1.6	-0.3
